Laboratory results: PubChem BioAssay (NCI)
Compounds without any hit were thinned out: in the full panel of roughly 83,000, 20% have a hit.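 Cells were grown in 96-well plates and exposed to the test compound at a single concentration for 48 hours; results are reported as percent growth, with values below 10 considered active.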 Values without a mark were called inactive. The source made the active and inactive calls.

Test system: HL-60(TB) leukemia
Assay: NCI-60 one-dose screen, 48 h (100 = growth as untreated, 0 = no growth, -100 = all killed)
Details: 10 µM unless noted

In the case of `CCNCCNc1cc(-c2ccc(C#N)cc2)c(C#N)c2nc3ccccc3n12`, the growth is reported as -45.4% (active).
`CCCCCO/N=C\c1c2c(O)c3c(O)c(C)c4c(c3c1O)C(=O)C(C)(O/C=C\C(OC)C(C)C(OC(C)=O)C(C)C(O)C(C)C(O)C(C)/C=C\C=C(\C)C(=O)N2)O4` (stereo not given) was tested, and the growth was -6.96% (active).
`COc1ccc(Nc2cc(C)nc(N3CCN(c4ccnc5cc(Cl)ccc45)CC3)n2)cc1` was tested, and the growth was 2.43% (active).
With `COc1ccc(Cc2nnc(Nc3nc4ccccc4s3)s2)cc1` the growth was -32.7% (active).
With `Cc1nccc2c3ccc(OCc4cn(-c5ccc(Cl)cc5)nn4)cc3n(CCCc3ccccc3)c12` the growth was -64.9% (active).
In the case of `O=C(/C=C\c1ccc(OCCCCCC[P+](c2ccccc2)(c2ccccc2)c2ccccc2)cc1)c1ccc2c(c1)OCCO2`, the growth is reported as -13.2% (active).
In the case of `COc1cc(C(=O)/C=C/c2c(C(F)(F)F)nc3sccn23)cc(OC)c1OC`, the growth is reported as -20% (active).
`Cn1cc(-c2csc(-c3cn(C)c4ccccc34)n2)c2cnccc21` was tested, and the growth was -41.4% (active).
With `Cc1cc(N2CCN(c3ccnc4cc(Cl)ccc34)CC2)nc(NC2CCCCC2)n1` the growth was -54.1% (active).
In the case of `CCn1c(CN2CCN(Cc3ccccc3)CC2)nc2cc(NC(=O)c3cccs3)ccc21`, the growth is reported as -51.2% (active).
In the case of `CCOc1ccccc1-n1c(CN2CCN(C(=O)COc3ccc(CNCCCCCCN4C5CCCC4CC(OC(=O)Nc4cc(C)ccc4OC)C5)cc3)CC2)nc2ccccc2c1=O` (stereo not given), the growth is reported as -76% (active).
For `N#CCCN1C/C(=C/c2ccc(Br)cc2)C(=O)/C(=C/c2ccc(Br)cc2)C1`, the growth was 1.68% (active).

Going from `CNc1ccc2c(c1)c1ccccc1n2C` to `CC(=O)N1Cc2ccccc2C(C)Cc2cc(Cl)ccc21` (stereo not given), the growth rises from 93.7% to 111%.

Going from `CCCCCCCCCCC(=O)CCCCCCCCCC` to `CCCCCCCCCCCC(=O)OC(C)C(=O)Nc1ccccc1` (stereo not given), the growth falls from 95.4% to 91.7%.

First: N#Cc1ccccc1-c1ccc(CN2C(=O)S/C(=C\c3ccc(Br)cc3)C2=O)cc1
Second: O=C(/C=C/c1ccccn1)c1ccc(OCc2nnc(-c3ccc(Cl)cc3)o2)cc1
The growth of the first is higher: 96.2% for the first, 43% for the second.

First: O=C1/C(=C/c2ccccc2O)CC/C1=C\c1ccccc1O
Second: N#Cc1ccc(O)c(C2=NCC(c3ccccc3)O2)c1 (stereo not given)
The growth of the first is lower: 11.9% for the first, 14.5% for the second.

Going from `O=c1[nH]c(NCc2nnnn2-c2ccc(Br)cc2)nc2sc3c(c12)CCCC3` to `O=C(N/N=C1\SCC(=O)N1c1ccccc1)c1cc(-c2cc3ccccc3o2)nn1-c1ccccc1`, the growth rises from 103% to 112%.

First: COc1ccc(/C=C2/SC(=O)N(CC(=O)N3CCN(c4cc5c(cc4F)c(=O)c(C(=O)O)cn5C4CC4)CC3)C2=O)cc1
Second: COc1ccc(/C=C/c2nc(NCCCN(C)C)c3ccccc3n2)cc1
The growth of the first is higher: 105% for the first, 88.3% for the second.

First: COc1c(Br)cc(C(c2cc(Br)c(OC)c(Br)c2)c2ccccc2C(=O)O)cc1Br
Second: COc1cc(-c2nc3sccn3c2-c2ccnc(NCCNS(=O)(=O)c3ccccc3)n2)ccc1F
The growth of the first is higher: 91% for the first, 60.2% for the second.

Compared with `CCCCC(O)(c1ccc(Cl)cc1)C(CN1CCOCC1)c1ccc(Cl)cc1` (stereo not given), `COc1ccc(CCN=Cc2ccc(Cl)cc2)cc1OC` is higher in growth: 53.6% for the first, 86.6% for the second.

First: COc1ccc(-c2nn(C(=O)NCCN(C)C)cc2-c2ccncc2)cc1Cl
Second: O=C(Nc1ccc(Cl)c(Cl)c1)NS(=O)(=O)c1cnccc1Oc1ccc(F)cc1
The growth of the first is lower: 10.2% for the first, 54% for the second.

Going from `C=CC(=O)Nc1ccc2ncnc(Nc3cccc(NS(=O)(=O)CCC)c3Cl)c2c1` to `O=C(NCCCl)Nc1ncccc1OCc1ccccc1`, the growth rises from 80.7% to 90%.

First: S=C(S)OCN1CCOCC1
Second: CCOC(=O)CCN(CCC(=O)OCC)c1ccccc1
The growth of the first is higher: 106% for the first, 104% for the second.

Compared with `O=S(=O)(NCCNc1nccc(-c2c(-c3cccc(F)c3)nc3sccn23)n1)c1ccccc1`, `CCNC(=O)Oc1ccc(/C(=C(\C)c2ccccc2)c2ccc(OCCCN(C)C)cc2)cc1` is lower in growth: 63.1% for the first, 53.2% for the second.

Going from `COC(=O)C(C)[C@H]1CC[C@@H]2[C@]1(C)CC=C1[C@]23C=C[C@]2(C[C@@H](OC(C)=O)CC[C@]12C)C(C(=O)OC)C3C(=O)OC` (stereo not given in full) to `CC12CCC(O)CC1=CCC1C2CCC2(C)C3=NN=CC3CC12` (stereo not given), the growth rises from 66.9% to 103%.

Going from `Cc1ccc(O)c(N2C(=NCc3ccco3)NS(=O)(=O)c3cnccc32)c1` to `[2H]C([2H])([2H])Oc1ccc(/C=C/C(=O)/C=C(/C=C/c2ccc(OC([2H])([2H])[2H])c(OC([2H])([2H])[2H])c2OC([2H])([2H])[2H])OB(F)F)c(OC([2H])([2H])[2H])c1OC([2H])([2H])[2H]`, the growth falls from 114% to 52.3%.
